The values below come from PubChem BioAssay (EPA / NIEHS).

Broadly, the AC50 is the concentration at which the activity in the assay is half-maximal.

Test [1] concerns the target cAMP-dependent protein kinase catalytic subunit alpha (Homo sapiens) (UniProt P17612). Briefly: NVS_ENZ_hPKA: NovaScreen (NVS) Enzymatic Assay for human Protein Kinase A (PKA) (AID 2283192). The method in brief:
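Recombinant human PKA with specific fluorescent substrate, product separated by electrophoretic mobility shift, read 1 h after dosing. Primary screen at 25 uM in duplicate; actives then run in concentration-response up to 50 uM, activity relative to DMSO.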

For test [2], the target named is human Protein Tyrosine Phosphatase Receptor Type B (PTPRB), PTPRB (gene 5787) (UniProt P23467). Briefly: NVS_ENZ_hPTPRB: NovaScreen (NVS) Enzymatic Assay for human Protein Tyrosine Phosphatase Receptor Type B (PTPRB) (AID 2283211). The method in brief: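 Recombinant human PTPRB with a fluorescent substrate, product separated by electrophoretic mobility shift; read 1 h after dosing. Primary screen in duplicate at 25 uM; actives then retested in concentration series; loss of signal versus DMSO.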
human Protein Tyrosine Phosphatase Receptor Type B (PTPRB), PTPRB (gene 5787), sequence (P23467 whole entry, looked up): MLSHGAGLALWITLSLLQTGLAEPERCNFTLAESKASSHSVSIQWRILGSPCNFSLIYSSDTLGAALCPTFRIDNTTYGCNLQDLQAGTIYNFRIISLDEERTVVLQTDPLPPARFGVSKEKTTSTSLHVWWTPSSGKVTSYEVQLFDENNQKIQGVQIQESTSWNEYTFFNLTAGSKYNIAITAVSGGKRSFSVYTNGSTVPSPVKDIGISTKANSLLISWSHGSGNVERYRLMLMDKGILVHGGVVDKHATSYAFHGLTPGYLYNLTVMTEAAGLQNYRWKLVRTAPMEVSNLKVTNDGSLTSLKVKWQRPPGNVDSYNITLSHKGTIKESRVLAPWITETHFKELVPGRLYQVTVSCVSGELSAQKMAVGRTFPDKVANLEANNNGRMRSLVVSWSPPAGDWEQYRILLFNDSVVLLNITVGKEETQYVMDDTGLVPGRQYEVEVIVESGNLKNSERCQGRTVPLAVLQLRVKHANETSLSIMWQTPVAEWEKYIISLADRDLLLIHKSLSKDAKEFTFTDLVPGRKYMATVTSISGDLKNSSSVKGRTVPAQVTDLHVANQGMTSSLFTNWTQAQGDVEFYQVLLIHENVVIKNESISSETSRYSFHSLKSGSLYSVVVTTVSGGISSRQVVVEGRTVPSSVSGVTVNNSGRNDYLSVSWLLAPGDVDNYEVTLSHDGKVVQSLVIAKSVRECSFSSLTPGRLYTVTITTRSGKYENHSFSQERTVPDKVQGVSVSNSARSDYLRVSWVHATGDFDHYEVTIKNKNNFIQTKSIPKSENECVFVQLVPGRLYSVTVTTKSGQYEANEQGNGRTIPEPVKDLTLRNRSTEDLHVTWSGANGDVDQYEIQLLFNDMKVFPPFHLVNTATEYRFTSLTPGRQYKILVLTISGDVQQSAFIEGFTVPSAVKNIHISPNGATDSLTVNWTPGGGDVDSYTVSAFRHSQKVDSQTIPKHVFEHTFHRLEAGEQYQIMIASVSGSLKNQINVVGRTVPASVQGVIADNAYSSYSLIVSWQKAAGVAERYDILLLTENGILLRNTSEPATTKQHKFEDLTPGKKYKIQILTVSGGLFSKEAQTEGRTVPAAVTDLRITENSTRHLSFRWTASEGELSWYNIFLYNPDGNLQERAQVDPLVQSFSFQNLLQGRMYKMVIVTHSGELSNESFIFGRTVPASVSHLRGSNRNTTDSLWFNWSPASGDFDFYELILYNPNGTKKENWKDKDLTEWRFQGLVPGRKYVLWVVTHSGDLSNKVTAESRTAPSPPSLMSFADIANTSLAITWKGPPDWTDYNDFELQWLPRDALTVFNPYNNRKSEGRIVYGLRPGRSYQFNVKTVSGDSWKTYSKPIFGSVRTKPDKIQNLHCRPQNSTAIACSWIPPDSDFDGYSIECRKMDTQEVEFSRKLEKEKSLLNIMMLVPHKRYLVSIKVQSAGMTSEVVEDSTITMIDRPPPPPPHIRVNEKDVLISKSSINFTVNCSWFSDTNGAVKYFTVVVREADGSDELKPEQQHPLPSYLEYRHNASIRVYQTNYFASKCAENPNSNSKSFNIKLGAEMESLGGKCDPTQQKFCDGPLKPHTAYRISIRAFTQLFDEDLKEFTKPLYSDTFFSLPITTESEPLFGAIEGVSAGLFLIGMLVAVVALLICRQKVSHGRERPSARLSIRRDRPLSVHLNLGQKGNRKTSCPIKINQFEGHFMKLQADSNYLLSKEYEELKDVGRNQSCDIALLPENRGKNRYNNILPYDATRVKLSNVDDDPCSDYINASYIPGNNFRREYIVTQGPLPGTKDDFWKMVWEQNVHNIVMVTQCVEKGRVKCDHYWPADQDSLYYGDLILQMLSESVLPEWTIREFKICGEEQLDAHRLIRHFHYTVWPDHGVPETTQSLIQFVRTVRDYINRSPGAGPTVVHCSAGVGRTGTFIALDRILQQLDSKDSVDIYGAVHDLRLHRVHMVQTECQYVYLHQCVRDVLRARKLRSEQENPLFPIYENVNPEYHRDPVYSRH

In test [3] the target is Tyrosine-protein phosphatase non-receptor type 13 (Homo sapiens) (UniProt Q12923). Description: NVS_ENZ_hPTPN13: NovaScreen (NVS) Enzymatic Assay for human Protein Tyrosine Phosphatase Non-receptor Type 13 (PTPN13) (AID 2283205). The procedure, abridged: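 Cell-free assay of recombinant human PTPN13 with a fluorescent substrate, product separated by electrophoretic mobility shift and read 0.5 h after dosing. Primary screen at 25 uM in duplicate, then concentration-response up to 50 uM. Loss of signal fitted against DMSO.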
Tyrosine-protein phosphatase non-receptor type 13 (Homo sapiens), sequence (Q12923 whole entry, looked up): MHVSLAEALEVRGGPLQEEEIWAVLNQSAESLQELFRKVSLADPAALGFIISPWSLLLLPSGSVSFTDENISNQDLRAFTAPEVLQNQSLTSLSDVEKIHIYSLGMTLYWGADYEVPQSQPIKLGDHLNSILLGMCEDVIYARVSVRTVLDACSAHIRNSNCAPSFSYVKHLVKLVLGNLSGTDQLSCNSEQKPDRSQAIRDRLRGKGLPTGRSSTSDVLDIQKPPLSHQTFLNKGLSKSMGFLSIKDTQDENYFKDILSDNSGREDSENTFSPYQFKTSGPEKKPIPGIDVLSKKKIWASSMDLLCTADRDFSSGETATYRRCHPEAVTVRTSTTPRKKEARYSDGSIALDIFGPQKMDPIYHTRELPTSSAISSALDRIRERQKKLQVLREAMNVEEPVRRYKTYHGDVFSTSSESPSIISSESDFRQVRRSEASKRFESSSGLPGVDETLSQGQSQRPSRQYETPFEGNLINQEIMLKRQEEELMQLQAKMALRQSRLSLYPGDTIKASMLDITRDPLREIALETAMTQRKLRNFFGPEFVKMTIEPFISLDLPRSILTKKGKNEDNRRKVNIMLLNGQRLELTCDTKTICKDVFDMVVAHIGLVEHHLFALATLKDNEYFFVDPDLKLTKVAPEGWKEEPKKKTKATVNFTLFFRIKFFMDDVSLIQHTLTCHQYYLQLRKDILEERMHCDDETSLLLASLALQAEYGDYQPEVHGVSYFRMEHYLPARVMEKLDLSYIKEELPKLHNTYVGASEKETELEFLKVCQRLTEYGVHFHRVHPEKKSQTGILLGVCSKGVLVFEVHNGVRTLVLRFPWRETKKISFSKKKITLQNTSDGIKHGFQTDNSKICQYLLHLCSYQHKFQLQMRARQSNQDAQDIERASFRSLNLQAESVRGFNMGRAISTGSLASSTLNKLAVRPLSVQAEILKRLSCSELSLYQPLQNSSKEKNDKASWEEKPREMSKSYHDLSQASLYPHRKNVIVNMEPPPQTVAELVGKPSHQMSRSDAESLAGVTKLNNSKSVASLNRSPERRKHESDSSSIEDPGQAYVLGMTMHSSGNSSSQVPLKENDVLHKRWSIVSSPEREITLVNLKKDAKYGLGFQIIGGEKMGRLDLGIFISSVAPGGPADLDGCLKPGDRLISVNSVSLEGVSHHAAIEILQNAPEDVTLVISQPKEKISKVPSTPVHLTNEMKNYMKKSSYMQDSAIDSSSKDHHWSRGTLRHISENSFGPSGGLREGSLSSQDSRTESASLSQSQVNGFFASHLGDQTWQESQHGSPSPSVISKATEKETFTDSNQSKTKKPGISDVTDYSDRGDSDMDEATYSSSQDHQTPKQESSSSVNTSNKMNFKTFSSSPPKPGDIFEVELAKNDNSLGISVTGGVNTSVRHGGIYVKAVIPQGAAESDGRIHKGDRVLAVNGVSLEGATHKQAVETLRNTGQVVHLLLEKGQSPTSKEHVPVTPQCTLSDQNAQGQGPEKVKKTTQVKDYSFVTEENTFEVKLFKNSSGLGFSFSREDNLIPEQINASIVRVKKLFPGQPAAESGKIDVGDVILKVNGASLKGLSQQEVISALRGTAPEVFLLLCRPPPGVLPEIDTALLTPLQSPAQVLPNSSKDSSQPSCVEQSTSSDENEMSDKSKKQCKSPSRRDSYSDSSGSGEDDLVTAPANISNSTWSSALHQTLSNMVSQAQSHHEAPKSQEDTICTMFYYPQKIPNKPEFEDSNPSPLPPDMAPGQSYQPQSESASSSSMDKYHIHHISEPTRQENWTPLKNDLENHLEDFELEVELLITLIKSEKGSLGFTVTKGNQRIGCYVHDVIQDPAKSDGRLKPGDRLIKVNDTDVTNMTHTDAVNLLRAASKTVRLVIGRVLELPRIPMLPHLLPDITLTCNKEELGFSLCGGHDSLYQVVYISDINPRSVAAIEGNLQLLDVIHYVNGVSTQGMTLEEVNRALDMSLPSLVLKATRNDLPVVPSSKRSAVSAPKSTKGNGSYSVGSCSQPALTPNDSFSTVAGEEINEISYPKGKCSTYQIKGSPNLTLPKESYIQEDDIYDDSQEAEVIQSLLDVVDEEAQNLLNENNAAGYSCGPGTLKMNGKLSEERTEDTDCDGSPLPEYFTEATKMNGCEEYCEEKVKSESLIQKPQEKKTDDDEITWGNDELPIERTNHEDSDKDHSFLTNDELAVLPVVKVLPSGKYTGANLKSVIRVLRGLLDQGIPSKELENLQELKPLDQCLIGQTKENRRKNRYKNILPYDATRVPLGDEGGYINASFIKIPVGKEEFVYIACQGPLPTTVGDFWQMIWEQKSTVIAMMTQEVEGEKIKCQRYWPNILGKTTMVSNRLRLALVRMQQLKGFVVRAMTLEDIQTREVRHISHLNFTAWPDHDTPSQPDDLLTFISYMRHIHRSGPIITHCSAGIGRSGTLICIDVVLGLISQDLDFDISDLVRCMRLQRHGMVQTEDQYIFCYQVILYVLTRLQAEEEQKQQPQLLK

Test [4] deals with human Phosphodiesterase 10 (PDE10), PDE10A (gene 10846) (UniProt Q9Y233). Description: NVS_ENZ_hPDE10: NovaScreen (NVS) Enzymatic Assay for human Phosphodiesterase 10 (PDE10) (AID 2283195). The procedure, abridged:
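Recombinant human PDE10 with fluorescent substrate, 1 h, product separated by electrophoretic mobility shift. Loss of enzyme activity fitted against DMSO; initial screen 25 uM in duplicate, actives run to 50 uM maximum.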

Test [5] concerns the target human Protein Tyrosine Phosphatase Receptor Type C (PTPRC), PTPRC (gene 5788) (UniProt P08575). Description: NVS_ENZ_hPTPRC: NovaScreen (NVS) Enzymatic Assay for human Protein Tyrosine Phosphatase Receptor Type C (PTPRC) (AID 2283212). The method in brief:
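Yeast-extracted human PTPRC used in a cell-free colorimetric enzyme activity read-out, 1 h after dosing. Primary screen in duplicate at 25 uM; actives rerun in concentration-response up to 50 uM, DMSO as baseline.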

Values joined by “and” are separate entries in the source; they are usually repeats but may differ in a detail not shown here. Equal values may be shown once. Records with an inconclusive call do not appear. Some structures have more than one record in an assay (separate samples or runs), and their calls can disagree. Active and inactive are the calls of the source. The calls were made as follows: active = hit-call score of the fitted dose curve at least 0.9, where 1 is the maximum; inconclusive = response in the unintended direction; inactive = score below 0.9.

On to `S=C1NCCN1`, for which the molecule was classed as inactive in test [1] and in test [2].

Consider `Nc1c(Cl)cc([N+](=O)[O-])cc1Cl`, for which the call in test [1] was inactive. Also, the AC50 in test [3] is 25 µM (active).

Take `CN(C)[C@@H]1C(=O)C(C(N)=O)=C(O)[C@@]2(O)C(=O)C3=C(O)c4c(O)cccc4[C@@](C)(O)[C@H]3[C@H](O)[C@@H]12`: the molecule was classed as inactive in test [4] and in test [2]. Also, the half-maximal activity concentration (AC50) is 2.9 µM (active) in test [3]; 29.7 µM (active) and 10.1 µM (active) in test [2]; 11.4 µM (active) in test [5].
